Screening data from PubChem.
E coli growth-1: blocks Escherichia coli growth; OD600, 23 h; hits give low values; OD600 absorbance (no concentration beside the values); 330,000 compounds, 0.21% hits;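 active means OD600 absorbance below the run mean of sample wells minus 3.6 SD, in any replicate, cut at about 0.56 in these data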
phage Ecoli inh: E. coli growth loss with phage present; 360,000 compounds, 0.26% hits; inhibition, % at 11.9 µM; growth absorbance; AID 651602; in the data active means inhibition above about 11%
Tat export inh: inhibitors of E. coli Tat protein transport. inhibition, % at 10 µM. AID 488895. 340,000 compounds, 0.036% hits. E. coli MC4100 TorA-mCherry Tat export, fluorescence;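 active means mean replicate inhibition at least 50% and at least half of replicates individually reaching 50%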;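 further: exported cargo escapes ClpAP degradation while cytoplasmic cargo is degraded and loses fluorescence; 0% = median of neutral control wells and 100% = median of NaSCN control wells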
E coli growth-2: reduces bacterial viability in AddAB counter-screen; E. coli V3065 growth, OD600 absorbance, 18 h; 330,000 compounds, 0.27% hits; inhibition, % at 11.9 µM;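 active means inhibition above the campaign's mean inhibition across all tested compounds plus 3 SD, cut at about 9.9% in these data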;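 further: uninfected addAB+ strain grown without phage in ampicillin broth; 0% = DMSO wells and 100% = ciprofloxacin 0.95 µg/ml wells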
AddAB inh: less growth of phage-infected E. coli with AddAB. AID 435030. 330,000 compounds, 0.29% hits. E. coli expressing H. pylori AddAB, absorbance growth. inhibition, % at 11.9 µM; in the data active means inhibition above about 12%;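 further: 0% = vehicle wells of infected cells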
AddAB confirm: growth loss of T4-infected E. coli expressing H. pylori AddAB, confirmed. E. coli V3065 expressing H. pylori AddAB, T4 phage, OD; T4 phage with gene 2 nonsense mutations. shares compounds with AddAB inh. AID 488942. inhibition, % at 11.9 µM. 880 compounds, 64% hits;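 active means mean inhibition above a set limit taken from the earlier primary screen, cut at about 13% in these data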;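 further: higher means less bacterial growth since AddAB block lets phage replicate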
RecBCD counter: reduces growth of phage-infected RecBCD+ E. coli, AddAB inhibitor counter-screen; shares compounds with AddAB inh; E. coli V66 + mutant T4 phage, OD growth; inhibition, % at 11.9 µM; 880 compounds, 73% hits; AID 488955;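 active means mean inhibition above the mean of solvent-only control wells plus 3 SD, cut at about 4% in these data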;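 further: optical density read after an 18 h incubation at 37 °C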
Bact viability: reduces bacterial viability, AddAB inhibitor counter-screen; absorbance (AddAB counterscreen); inhibition, % at 11.9 µM; shares compounds with AddAB inh; 880 compounds, 35% hits; in the data active means inhibition above about 25%
RecBCD conf: growth loss of phage-infected V66 E. coli, RecBCD confirmation screen; shares compounds with phage Ecoli inh; E. coli V66 + T4 2- phage, growth OD; inhibition, % at 11.9 µM; 890 compounds, 45% hits; AID 651982;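 active means mean inhibition over triplicates exceeding the hit threshold derived in the original primary screen, cut at about 11% in these data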
Ecoli viability: bacterial viability inhibition counter-screen for RecBCD; 890 compounds, 29% hits; shares compounds with phage Ecoli inh; inhibition, % at 11.9 µM; E. coli viability, absorbance (OD) growth; AID 651983; in the data active means inhibition above about 20%;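 further: E. coli strain V66 grown with compound alone and no phage infection; 0% = bacteria with DMSO vehicle only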
AddAB counter: growth loss of phage-infected AddAB E. coli, RecBCD counter-screen | shares compounds with phage Ecoli inh | E. coli expressing H. pylori AddAB + T4 phage, OD growth; gene 2 mutant T4, recBCD-deleted host | inhibition, % at 11.9 µM | 890 compounds, 45% hits | AID 651984;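 active means mean inhibition above the solvent-only control wells' mean plus 3 SD, cut at about 22% in these data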;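 further: higher means less bacterial growth from phage killing when AddAB is blocked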
* = called active by the depositor; · = no result shown. Shown are actives, neighbours in structure and some others; about 0.5% of the full set was active somewhere.

SMILES	E coli growth-1	phage Ecoli inh	Tat export inh	E coli growth-2	AddAB inh	AddAB confirm	RecBCD counter	Bact viability	RecBCD conf	Ecoli viability	AddAB counter
O=C(O)c1cn(C2CC2)c2cc(N3CCN(S(=O)(=O)c4ccc5c(c4)OCCO5)CC3)c(F)cc2c1=O	0.082*	93*	12	97*	99*	98*	98*	101*	102*	102*	103*
COc1cccc(/C=N/NC(=O)C(=O)Nc2ccccc2OC(F)(F)C(F)F)c1O	·	17*	-3	15*	19*	10	12*	10	4	4	7
Cc1ccc(NC(=O)NCC2CC2(Cl)Cl)cc1 (stereo not drawn)	·	3	-11	2	1	·	·	·	·	·	·
Cc1cccc(NC(=O)c2ccc([N+](=O)[O-])o2)n1	0.53*	16*	-24	38*	30*	100*	13*	40*	7	10	61*
CC1COC(=O)C(CC(=O)OC(C)(C)C)CC=CCC(CC(=O)NC(CO)Cc2ccccc2)C(=O)N1 (stereo not drawn)	0.68	·	·	·	·	·	·	·	·	·	·
CCn1cc(C(=O)O)c(=O)c2cc(F)c(N3CCN(S(=O)(=O)c4ccc(NC(C)=O)cc4)CC3)cc21	0.06*	96*	8	100*	99*	101*	97*	101*	72*	101*	104*
CCc1cc(C(Cc2csc(C)n2)=NO)c(O)cc1O	0.69	·	·	·	·	·	·	·	·	·	·
O=C(C=Cc1ccco1)Nc1ccc(Oc2ccc(Cl)cc2)cc1	0.71	·	·	·	·	·	·	·	·	·	·
C=CCSc1nsc(NC(=O)Nc2ccc(F)cc2)n1	·	15*	-13	16*	20*	18*	22*	21	8	10	22*
CCOC(=O)NN=Cc1ccc(OC)c(O)c1	0.72	·	·	·	·	·	·	·	·	·	·
C[C@]12CCC(=O)C=C1CCC1C2C(O)C[C@@]2(C)C1CC[C@]2(O)C(=O)CO (stereo partly drawn)	0.71	·	·	·	·	·	·	·	·	·	·
COc1cc(Cc2cnc(N)nc2N)cc(OC)c1OC	0.064*	101*	-28	100*	99*	98*	100*	100*	101*	102*	101*
CCn1cc(C(=O)NCCN(C)C)c(=O)c2cc(F)c(N3CCN(C)CC3)cc21	0.052*	96*	8	98*	101*	104*	99*	104*	49*	87*	99*
CCCNC(=O)c1cn(CC)c2cc(N3CCN(C)CC3)c(F)cc2c1=O	0.049*	100*	81*	100*	98*	102*	101*	101*	103*	104*	103*
COc1cccc(C=NNC(=O)c2ccc(-c3ccccc3)cc2)c1O	0.72	·	·	·	·	·	·	·	·	·	·
On1c(-c2ccccc2)nc2ccccc21	0.63	3	0	6	6	·	·	·	·	·	·
O=C(NN=Cc1cc2c(cc1Cl)OCO2)c1ccc2c(c1)OCCO2	0.67	·	·	·	·	·	·	·	·	·	·
COc1cc(C=NNC(=O)c2ccc(Cn3cc(Br)c([N+](=O)[O-])n3)o2)cc(OC)c1O	0.68	·	·	·	·	·	·	·	·	·	·
CCn1cc(C(=O)O)c(=O)c2cc(F)c(N3CCN(C(=S)NC(=O)c4ccc(F)cc4)CC3)cc21	0.063*	99*	13	96*	98*	100*	100*	102*	103*	104*	105*
O=S1(=O)C2CC3C=C[C@@]2(CN1Cc1cccc(F)c1)O3 (stereo partly drawn)	0.71	·	·	·	·	·	·	·	·	·	·
COC(=O)C1C(c2ccccc2)NC(=O)N(Cc2ccccc2)C1C (stereo not drawn)	0.7	·	·	·	·	·	·	·	·	·	·
CC(C)(C)C1C=C(C(=O)Nc2ccccc2)OC(OCCCCO)C1 (stereo not drawn)	0.62	·	·	·	·	·	·	·	·	·	·
Cc1ccc(S(=O)(=O)Nc2cc(Cl)c(O)c3ncccc23)cc1	·	12*	-1	11*	11	·	·	·	5	9	9
CCn1ccc(=O)c2cc3c(cc21)OCO3	0.68	0	14	2	3	·	·	·	·	·	·
O=C(COc1ccccc1)NN=Cc1ccc([N+](=O)[O-])o1	0.55	·	·	·	·	·	·	·	·	·	·
SMILES	E coli growth-1	phage Ecoli inh	Tat export inh	E coli growth-2	AddAB inh	AddAB confirm	RecBCD counter	Bact viability	RecBCD conf	Ecoli viability	AddAB counter
COc1ccc(C(=O)Nc2ccc(S(=O)(=O)N3CCOCC3)cc2)cc1	0.65	12*	·	1	3	·	·	·	0	0	-2
CCn1cc(C(=O)O)c(=O)c2cc(F)c(N3CCN(C(=S)NC(=O)c4cc(OC)cc(OC)c4)CC3)cc21	0.083*	97*	22	98*	98*	101*	100*	101*	104*	105*	106*
O=C1CC(c2ccc(O)cc2)Oc2cc(OC3OC(CO)C(O)C(O)C3O)cc(OC3OC(CO)C(O)C(O)C3O)c21 (stereo not drawn)	0.63	·	·	·	·	·	·	·	·	·	·
Cc1cc[n+](-c2[nH]c(=O)sc2C=NNC([S-])=Nc2ccccc2)cc1	0.72	·	·	·	·	·	·	·	·	·	·
CN=c1scc(-c2cccs2)n1/N=C/c1ccc(O)c(O)c1O	·	13*	2	10	11	·	·	·	5	6	8
O=C1CCC(=O)N(O)CCCCCNC(=O)CCC(=O)N(O)CCCCNC(=O)CCC(=O)N(O)CCCCCN1	0.67	22*	-5	28*	31*	26*	23*	13	16*	20*	21
Oc1c(C(c2ccccc2Cl)N2CCCC2)ccc2cccnc12 (stereo not drawn)	0.38*	16*	10	24*	25*	13*	12*	1	4	6	16
CN1CCN(c2ccc(NC(=O)c3ccc([N+](=O)[O-])o3)cc2Cl)CC1	0.31*	23*	-12	92*	99*	98*	24*	95*	15*	20*	85*
S=c1nc[nH]c2c1ncn2C1CCCO1 (stereo not drawn)	·	8	9	22*	26*	-4	0	-2	·	·	·
O=C(NN=Cc1ccc(OCc2ccccc2)cc1)c1cc[n+](Cc2ccccc2)cc1	0.68	·	·	·	·	·	·	·	·	·	·
Cc1cnc(CNC(=O)c2ccc3oc(C(C)C)nc3c2)[nH]1	0.7	4	13	3	4	·	·	·	·	·	·
